Assay outcomes as filed in PubChem.
Hits are enriched below; roughly 22% of the tested compounds scored in any of these assays.
Pf growth 96h = P. falciparum growth inhibition at 96 hour, primary screen for plastid delayed-death inhibitors; Potency, µM (titrated, usually from 28.7 µM), without a hit: at the highest dose activity change, negative = inhibition, actives largely listed as inhibitors; AID 504834; actives 6.9% (n = 320,000); P. falciparum luciferase reporter growth, 96 h; note: potency is the fitted concentration of half-maximal effect; % is set by controls: 0 for no effect and ±100 for the full control effect
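Delayed-death screen, second-generation endpoint: infected erythrocytes, 2% hematocrit, 0.05% parasitemia final; 96 hours at 37 C, 5% CO2; luciferase detection reagent; luminescence decrease equals reduced growth.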
LmPK inhibitor = LmPK (Leishmania mexicana) enzyme inhibition; Q27686; purified LmPK, Kinase-Glo ATP luminescence, 1 h; Potency, µM (top dose mostly 57.5 µM), inactives show at the highest dose activity change, negative = inhibition, usual class: inhibitors; actives 0.37% (n = 290,000); AID 1721; note: potency is the fitted concentration of half-maximal effect; % is set by controls: 0 for no effect and ±100 for the full control effect
Target sequence (Q27686 whole entry, looked up): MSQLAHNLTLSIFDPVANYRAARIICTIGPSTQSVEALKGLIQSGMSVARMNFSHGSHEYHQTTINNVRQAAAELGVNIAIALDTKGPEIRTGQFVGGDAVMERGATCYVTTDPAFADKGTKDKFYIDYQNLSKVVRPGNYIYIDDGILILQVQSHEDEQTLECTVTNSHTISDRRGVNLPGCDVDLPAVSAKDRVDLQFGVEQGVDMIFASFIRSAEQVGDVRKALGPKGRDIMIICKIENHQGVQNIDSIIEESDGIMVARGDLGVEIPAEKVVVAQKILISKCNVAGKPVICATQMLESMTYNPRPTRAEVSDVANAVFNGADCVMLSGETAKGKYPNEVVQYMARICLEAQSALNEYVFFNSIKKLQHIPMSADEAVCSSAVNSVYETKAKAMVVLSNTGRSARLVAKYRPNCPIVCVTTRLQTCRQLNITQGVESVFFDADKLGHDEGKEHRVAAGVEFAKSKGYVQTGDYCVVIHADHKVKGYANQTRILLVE
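ATP generated from ADP (0.1 mM) and PEP (0.5 mM) by 0.1 nM LmPK over 1 h at room temperature (pH 7.2 imidazole buffer) was detected by coupled luciferase luminescence. Values were normalized to uninhibited and no-enzyme wells.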
Shiga inhibitor = Shiga toxin inhibition; inhibition, % at 38.7 µM; Vero cells, Shiga toxin protein synthesis inhibition reporter; actives 9.2% (n = 290,000); in the data active = inhibition mostly above about 28%, no sharp cut-off; inactive = mostly below about 43%; note: 0% is about no effect
Pf growth 48h = inhibits P. falciparum growth in the first generation, 48 h; AID 504832; Potency, µM (top dose mostly 28.7 µM), inactives show at the highest dose activity change, negative = inhibition, hits mostly inhibitors; P. falciparum luciferase growth in erythrocytes, 48 h; actives 5.9% (n = 310,000); note: potency is the fitted concentration of half-maximal effect; % is set by controls: 0 for no effect and ±100 for the full control effect
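Luminescence readout; reporter = integrated firefly luciferase in P. falciparum. RBC culture at 2% hematocrit, 0.1% parasitemia final, 37 C/5% CO2; decreased signal taken as growth inhibition.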
CHX counter = affects cycloheximide protein synthesis inhibition readout, counter-screen; cell reporter, cycloheximide protein synthesis inhibition counterscreen; max response, %; actives 12% (n = 300,000); AID 2314; in the data active = max response mostly above about 13%, no sharp cut-off; inactive = mostly below about 14%; note: read at 38.3 µM for the half of the compounds with a filed dose; 0% is about no effect
Active calls of the source: *; ? = inconclusive; nt = not tested or not shown. Unless noted, calls come from the whole dose curve; as a rule, active = well fitted inhibition curve with a large enough effect; inconclusive = small, poorly fitted or top-dose-only effect, or another doubt; inactive = no such curve, though single readings can be large or run the other way.

SMILES	Pf growth 96h	LmPK inhibitor	Shiga inhibitor	Pf growth 48h	CHX counter
COC(=O)c1cc(-c2c(-c3ccc4c(c3)OCO4)noc2-c2ccsc2)cc([N+](=O)[O-])c1	?	4%	30	0%	25*
O=c1oc(-c2cccnc2)nc2ccccc12	109%	-2%	-1	-10%	-2
O=C1CC(c2ccccc2)CC(O)=C1C=Nc1ccccc1Cl (configuration not stated)	?	2%	8	20%	3
CN(Cc1nnc(-c2ccc(F)cc2)o1)c1ccccc1	23%	-7%	71*	5%	32*
COc1ccc(C(=O)Nc2ccc([N+](=O)[O-])cn2)cc1OC	14%	3%	-26	37%	16
O=C(N/N=C/c1ccc([N+](=O)[O-])s1)c1ccccc1Br	1.7µM*	-3%	-29	?	-1
O=C(Nc1ccccc1Cl)c1cccc(NS(=O)(=O)c2ccccc2)c1	nt	1%	-6	15%	16
Cc1ccc(NC(=O)C(C)OC(=O)Cn2[nH]c(=O)c3ccccc3c2=O)cc1 (configuration not stated)	14%	nt	nt	-4%	nt
Clc1ccccc1Cn1nnc(-c2cccs2)n1	0%	6%	61*	114%	29*
Cc1cc(-c2onc3ccc(Cl)cc23)ccc1O	15%	-8%	50*	-11%	27*
Cc1ccc(-c2nnc(SCC(=O)NCC3CCCO3)nc2-c2ccc(C)cc2)cc1 (configuration not stated)	?	nt	nt	15µM*	nt
CSCC[C@H](NC(=O)[C@@H]1Cc2ccccc2CN1)C(=O)Nc1ccc2c(c1)OCCO2	90%	-6%	87*	69%	52*
Fc1ccc(NC(=S)N2CCCN(c3ccc(C(F)(F)F)cn3)CC2)c(F)c1	?	-2%	2	10µM*	-3
O=C(CCSc1ccc(Cl)cc1)N1CCCCCC1	1µM*	-1%	61*	143%	21*
Cc1cc(C)nc(NC(=O)c2c(-c3ccccc3Cl)noc2C)c1	2%	0%	1	12%	-3
O=C(c1cccc(C(F)(F)F)c1)C1CCCN(Cc2cccn2-c2ccccn2)C1 (configuration not stated)	13%	-8%	-13	?	-4
COc1cccc(NC(=O)COc2ccc(C(=O)N3CCN(C)CC3)cc2)c1	13%	-2%	-3	-8%	9
O=C(O)c1cccc(Nc2nc(-c3ccccc3)nc3ccccc23)c1	?	-5%	40*	-3%	19*
CN(CCc1ccccn1)C(=O)CCC1CCCN(C(=O)NC2CCCCC2)C1 (configuration not stated)	?	6%	-2	28%	-3
Cc1ccc(C(=O)N2CCCC(CCC(=O)NCc3ccccc3F)C2)cn1 (configuration not stated)	3%	-3%	27	22%	21*
COC(=O)c1ccc(/C=C2\Oc3ccccc3NC2=O)cc1	?	0%	29	101%	15*
CC1(C)Cc2cccc(Oc3ccc(S(=O)(=O)N4CCCC4)cn3)c2O1	?	-1%	0	12µM*	9
O=C(Nc1ccc(Cl)cc1)O/N=C(\c1ccccc1)c1ccccn1	39%	-1%	25	15%	21*
CC(=O)OCC1OC(OC(C)=O)C(NC(=O)c2cccnc2)C(OC(C)=O)C1OC(C)=O (configuration not stated)	50%	-3%	-3	4%	-3
Cc1cccc(C(=O)O/N=C(\N)c2cccc([N+](=O)[O-])c2)c1	-1%	-1%	99*	38%	53*
SMILES	Pf growth 96h	LmPK inhibitor	Shiga inhibitor	Pf growth 48h	CHX counter
COc1ccc(C(=O)Nc2sc(C)c(C)c2CN2CC(C)OC(C)C2)cc1 (configuration not stated)	48%	3%	68*	42%	31*
CCCCCC(=O)c1c(C)[nH]c(C(=O)OCC)c1C	?	1%	104*	?	17*
O=C(Nc1ccc2c(c1)OCCO2)c1cncc(Br)c1	57%	-28%	58	-15%	23*
CC(=O)c1cccc(NC(=O)c2cc(-c3ccc(F)cc3)on2)c1	?	0%	-5	136%	-1
O=C(COC(=O)CCc1ccc(S(=O)(=O)N2CCOCC2)cc1)NCc1ccccc1Cl	0%	-7%	-13	10%	-3
CCOc1ccc(CNCCCSc2ncccn2)cc1	10µM*	-1%	-8	-15%	-1
O=[N+]([O-])c1cccc(CN2CCC(Cc3ccccc3)CC2)c1	6%	2%	5	0%	-1
CC(C)c1ccc(-c2c(C#N)c(N)nc(SCC(=O)N3CCCCC3)c2C#N)cc1	?	5%	-26	nt	0
CC(=O)c1ccc(OCC(=O)Nc2cccc(S(=O)(=O)N3CCCC3)c2)cc1	4.1µM*	nt	nt	?	nt
CSCCC(NC(=O)c1ccccc1Br)C(=O)N1CCN(C(C)=O)CC1 (configuration not stated)	4%	nt	nt	-25%	nt
O=C(NCC1OCCc2ccccc21)c1ccco1 (configuration not stated)	132%	5%	34*	-5%	19*
COc1cc(NC2CCCCC2O)c2nc(-c3ccc(Cl)cc3)ccc2c1 (configuration not stated)	1.9µM*	6%	134*	1.9µM*	85*
O=C(O)c1cc(C(=O)O)c(-c2ccccc2)c(C(=O)O)c1	?	2%	-6	2.9µM*	-2
CN(CC(=O)Nc1ccc(N2CCOCC2)cc1)CC(=O)Nc1ccc(Cl)cc1[N+](=O)[O-]	30%	3%	-12	-8%	8
O=C(Nc1ccc(F)cc1F)c1cccn(Cc2ccccc2)c1=O	81%	-11%	41	15µM*	37
Cc1nn(Cc2ccccc2Cl)c2sc(C(=O)Nc3ccccc3N3CCOCC3)cc12	?	0%	-20	?	-5
Cn1ccc(C(=O)N/N=C/c2c[nH]c3ccccc23)n1	?	0%	59*	41%	45*
O=C(COC(=O)C(O)c1ccccc1)c1ccc2c(c1)OCCO2 (configuration not stated)	22%	-7%	103*	20%	32*
CCC(=O)Nc1cccc2ccccc12	28%	2%	-3	20%	-4
Cc1ccc(NC(=O)CNC(=O)N2CC(=O)Nc3ccccc32)cc1F	18%	3%	-4	9%	-2
O=C(CN1C(=O)COc2ccc(Cl)cc21)Nc1ccccn1	?	-3%	-3	-14%	-3
O=C1CCCN1CC(=O)N1CCCC(N2CCN(c3cccc(Cl)c3)CC2)C1 (configuration not stated)	?	-4%	44*	-7%	30*
COc1cc(S(=O)(=O)NC2CCCCC2)c(C)cc1C	58%	0%	10	-8%	1
CCC(=O)[C@@]1(C)[C@H](C)C[C@@H]2[C@@H]3CCC4=CC(=O)C=C[C@@]4(C)[C@H]3[C@H](O)C[C@]21C	2.6µM*	nt	nt	2.6µM*	nt
CSCC[C@H](NC(=O)[C@@H]1Cc2ccccc2CN1)C(=O)NC1CCCCC1	25%	1%	6	39%	12
CC(O)CNCCOc1ccccc1OCc1ccccc1 (configuration not stated)	46%	-6%	-9	-16%	1
O=C(NC1CC1)C1CCN(C2CCN(C(=O)CC3=CCCCC3)CC2)CC1	?	0%	-5	-18%	-2
COc1ccc(CNc2nc3ccccc3n2C(C)C)cc1	?	-5%	2	-23%	1
Cc1c(OC(C)C(=O)N2C[C@H]3C[C@@H](C2)c2cccc(=O)n2C3)ccc2c3c(c(=O)oc12)CCC3 (some centres not stated)	10µM*	-3%	-3	-19%	-1
Cc1ccc(NC(=O)c2nc[nH]c2C(=O)NCCCCCNC(=O)OC(C)(C)C)cc1	?	nt	nt	3.3µM*	nt
